Assay results: PubChem BioAssay (EPA / NIEHS)
“And” between values parts separate entries of the source, which are not always exact repeats. Equal values may be shown once. Results filed as inconclusive are left out. More than one record can exist for a structure, and the calls need not agree. The source made the active and inactive calls. Rule for the calls, unless noted: active = hit-call score of the fitted dose curve at least 0.9, where 1 is the maximum; inactive = score below 0.9.

Experiments:
[1] = CCTE_Simmons_MITO_basal_resp_rate: CCTE's HepG2 Seahorse XF Respirometric Screening Assay at Basal Respiratory State, Simmons Lab (AID 2284001); conditions: actives raise or lower the signal
Outline: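 Basal-phase OCR of HepG2 cells on a Seahorse XF96, analysed by bidirectional fit relative to DMSO vehicle; chemicals at 7 concentrations, 125 nM–100 uM final; three biological replicates; fenpyroximate and 2,4-dinitrophenol positive controls.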

[2] = CCTE_Simmons_MITO_max_resp_rate: CCTE's HepG2 Seahorse XF Respirometric Screening Assay at Maximal Respiratory State [uncoupled], Simmons Lab (AID 2284002); conditions: actives raise or lower the signal
Outline: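 Maximal (FCCP-uncoupled) respiration rate in HepG2, from Seahorse kinetic OCR over 72 min at 6 min cycles. Compounds at 125 nM–100 uM final, 7 points, three biological replicates; both directions fit relative to DMSO.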

[3] = CCTE_Simmons_MITO_inhib_resp_rate: CCTE's HepG2 Seahorse XF Respirometric Screening Assay at Inhibited Respiratory State [full ETC block], Simmons Lab (AID 2284006); conditions: actives raise or lower the signal
Outline: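 This endpoint is the respiration rate remaining after rotenone/antimycin A block, in HepG2 cells on a Seahorse XF96. Chemicals spanned 125 nM–100 uM final, in three biological replicates. OCR was read every 6 minutes for 72 minutes and compared with DMSO vehicle.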

[4] = CCTE_Simmons_MITO_viability: CellTiter-Glo Viability Assessment for CCTE's HepG2 Seahorse XF Respirometric Screening Assay [post-hoc], Simmons Lab (AID 2284007; active = hit-call score of the fitted dose curve at least 0.9, where 1 is the maximum;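 for AC50: cells exposed to chemical for 90 min before the ATP read; actives lower ATP signal relative to DMSO baseline meaning reduced viability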)
Outline: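 Luciferase-coupled ATP read-out after the Seahorse run: HepG2 cells treated 90 minutes with test chemical, 7-point series of 125 nM–100 uM final, in triplicate biological runs. Vehicle DMSO; dichlone as positive control over 8 concentrations.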

[5] = CCTE_Shafer_MEA_acute_spike_number: CCTE's Neural Acute Assay for Total Number of Spikes, Shafer Lab (AID 2284008);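 for AC50: curve fitted for decrease in spike count so AC50 reflects inhibitors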
Outline: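 Total spike count from 40 min recordings before and during compound exposure (0.03-40 uM), given as per-well percent change. Cortical cultures from rat, DIV 13 or 15, 37 C; adaptive detection threshold 8x rms noise.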

[6] = CCTE_Shafer_MEA_acute_firing_rate_mean: CCTE's Neural Acute Assay for Mean Firing Rate, Shafer Lab (AID 2284009);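 note: analyzed for loss of signal so actives lower firing rate relative to DMSO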
Outline: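 Rat cortical neuron cultures matured to DIV 13 or 15, equilibrated 20 min at 37 C, then recorded 40 min for baseline. Compound (0.03-40 uM) added and a further 40 min recorded; percent change in mean firing rate calculated per well.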

[7] = CCTE_Harrill_HTTr_Viability_MCF7: CCTE's 6-hour Cell Viability Assessment for the High-Throughput Transcriptomics (HTTr) Platform, in MCF-7 cells cultured in DMEM + 10% fetal bovine serum, Harrill Lab (AID 2284010)
Outline: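 Propidium iodide exclusion, imaged by high-content analysis, gauged viability after a six-hour exposure across eight concentrations. Cells were MCF-7 grown in DMEM with 10% fetal bovine serum; fits run in both directions against DMSO.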

[8] = CCTE_Harrill_HTTr_Apoptosis_MCF7: CCTE's 6-hour Apoptosis Assessment for the High-Throughput Transcriptomics (HTTr) Platform, in MCF-7 cells cultured in DMEM + 10% fetal bovine serum, Harrill Lab (AID 2284011)
Outline: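 High-content imaging of CellEvent Caspase 3/7 Green signal follows a six-hour exposure, with eight concentrations per chemical. MCF-7 cells grown in DMEM plus 10% fetal bovine serum; activity fitted in both directions against DMSO.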

[9] = CCTE_Shafer_MEA_acute_burst_number: CCTE's Neural Acute Assay for Single-Electrode Bursts, Shafer Lab (AID 2284013)
Outline: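 Percent change in single-electrode burst number per well, from 40-min recordings taken before and after adding compound (0.03-40 uM) to primary rat cortical neurons on MEA plates at DIV 13 or 15, 37 C.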

[10] = CCTE_Shafer_MEA_acute_burst_duration_mean: CCTE's Neural Acute Assay for Mean Burst Duration, Shafer Lab (AID 2284014);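 note: hits are decreases in mean burst duration relative to DMSO controls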
Outline: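 Rat cortical cultures, DIV 13/15; 40 min baseline, then 40 min with compound (0.03-40 uM), 37 C. Spikes: 300-5000 Hz band-pass, 8x rms threshold. Read-out: % change in mean single-electrode burst duration, DMSO-referenced, loss direction.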

[11] = CCTE_Shafer_MEA_acute_interburst_interval_mean: CCTE's Neural Acute Assay for Mean Interburst Interval, Shafer Lab (AID 2284016);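 note: percent change of mean interburst interval versus each well's own pre-dose baseline; curves fitted for decrease in interburst interval relative to DMSO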
Outline: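 MEA recording of spontaneous network bursting in primary rat cortical cultures; mean interburst interval was compared before and after a 40-min compound exposure (0.03-40 uM) and expressed as percent change, relative to DMSO.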

[12] = CCTE_Shafer_MEA_acute_burst_percentage_mean: CCTE's Neural Acute Assay for Percentage of Spikes in a Burst, Shafer Lab (AID 2284017);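 for AC50: curve fitted for loss of signal so potency reflects decreased burst percentage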
Outline: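 Compounds were tested at 0.03-40 uM on primary rat cortical neuron networks grown over microelectrodes, with at least three wells per compound. Spontaneous firing was recorded for 40 min before and 40 min after dosing, and the change in burst percentage was computed per well.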

[13] = CCTE_Shafer_MEA_acute_burst_percentage_std: CCTE's Neural Acute Assay for Standard Deviation of Burst Percentage, Shafer Lab (AID 2284018);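 note: fitted in the negative direction so actives lower burst percentage SD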
Outline: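 Rat primary cortical neurons on 48-well MEAs, DIV 13 or 15, 37 C. 40-min baseline then 40-min recording with compound (0.03-40 uM); well-level SD of per-electrode burst spike percentage, expressed as percent change from baseline.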

[14] = CCTE_Shafer_MEA_acute_per_network_burst_spike_number_mean: CCTE's Neural Acute Assay for Average Number of Spikes in a Network Burst, Shafer Lab (AID 2284019);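 for AC50: curve fitted for loss of signal so actives reduce spikes per network burst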
Outline: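 Rat cortical cultures, DIV 13/15; spike threshold 8x rms noise, 300-5000 Hz band-pass, 12.5 kHz sampling; wells need >/= 10 active electrodes. Compound 0.03-40 uM, 40 min, 37 C; % change vs own baseline, DMSO negative control.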

[15] = CCTE_Shafer_MEA_acute_per_network_burst_spike_number_std: CCTE's Neural Acute Assay for Standard Deviation of Number of Spikes in a Network Burst, Shafer Lab (AID 2284020);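 note: fitted for decrease in spike-number SD versus DMSO so actives lower it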
Outline: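 Rat cortical cultures, DIV 13/15, 37 C; 20-min stabilisation, 40-min baseline, compound 0.03-40 uM, 40-min re-record. Spikes detected at 8x rms noise (300-5000 Hz band-pass). Readout: % change from baseline in per-burst spike-number SD.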

[16] = CCTE_Shafer_MEA_acute_cross_correlation_area: CCTE's Neural Acute Assay for Area of Cross Correlation, Shafer Lab (AID 2284024);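 note: area under pooled inter-electrode spike cross-correlation near zero lag as percent change from own baseline; curves fitted for loss of cross-correlation area so actives lower synchrony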
Outline: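 Percent change in well-wide cross-correlation area (window around zero lag) between 40 min baseline and 40 min post-compound recordings, 37 C; rat cortical cultures on MEA at DIV 13 or 15, dosed 0.03-40 uM, wells needing >/= 10 active electrodes.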

[17] = CCTE_Shafer_MEA_acute_cross_correlation_HWHM: CCTE's Neural Acute Assay for Cross Correlation at Half Width at Half Maximum, Shafer Lab (AID 2284026);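 note: percent change per well from pre-dose baseline in spike cross-correlogram half width; hits are a decrease in cross-correlogram half width relative to DMSO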
Outline: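 Per-well percent change in cross-correlogram half width at half maximum, derived from 40-min recordings before and after compound (0.03-40 uM) at 37 C. Cultures were rat cortical neurons, DIV 13 or 15, with adaptive spike detection at 8x rms.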

[18] = CCTE_Harrill_HTTr_CellCount_MCF7: CCTE's Cell Proliferation Assessment for the High-Throughput Transcriptomics (HTTr) Platform, Harrill Lab (AID 2284012; active = hit-call score of the fitted dose curve at least 0.9, where 1 is the maximum;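 note: cells exposed to compound for six hours; intended direction is loss of nuclei count meaning fewer cells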)
Outline: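 Cell count from high-content imaging of Hoechst-labeled nuclei serves as viability/growth readout. Chemicals were applied to MCF-7 cells in eight concentrations for six hours, with fitting in both directions relative to DMSO.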

Measured: AC50

CC(C)(C)c1ccc(CSc2cnn(C(C)(C)C)c(=O)c2Cl)cc1
inactive: [7] | [8] | [13]
active: [1] 0.96 µM | [2] 0.655 µM | [3] 359 nM | [4] 0.411 µM | [5] 0.0249 µM | [6] 0.0249 µM | [9] 0.019 µM | [10] 5.1 µM | [11] 0.492 µM | [12] 2.67 µM | [14] 1.64 µM | [15] 2.12 µM | [16] 0.0277 µM | [17] 4.43 µM

C=CCC1=C(C)[C@@H](OC(=O)[C@@H]2[C@@H](C=C(C)C)C2(C)C)CC1=O
active: [2] 47.4 µM | [5] 4.06 µM | [6] 4.06 µM | [9] 4.02 µM | [12] 36.5 µM | [17] 36.2 µM
not listed: [1] | [18]
inactive: all other assays above

Cc1ccc(-c2c(Cl)nc(C#N)n2S(=O)(=O)N(C)C)cc1
active: [1] 0.982 µM | [2] 34 µM | [11] 6.03 µM
not listed: [18]
inactive: all other assays above

N#Cc1cc(Br)c(O)c(Br)c1
active: [1] 9.69 µM | [4] 10.8 µM
inactive: [2] | [3] | [7] | [8] | [18]

O=C(Nc1ccccc1)Nc1ccnc(Cl)c1
inactive: [3] | [4] | [7] | [8] | [18]
active: [1] 72.3 µM | [2] 50 µM

C=CCC1=C(C)C(OC(=O)C2C(C=C(C)C)C2(C)C)CC1=O (configuration not stated)
inactive: [4] | [5] | [6] | [7] | [8] | [9] | [10] | [11] | [13] | [14] | [15] | [16] | [17]
active: [1] 34.7 µM and 46.9 µM | [2] 36.2 µM and 53.5 µM | [3] 26 µM and 42.3 µM | [4] 5.17 µM | [11] 3.88 µM | [12] 6.49 µM and 2.93 µM | [15] 0.727 µM | [17] 2.38 µM

OC(c1ccc(Cl)cc1)(c1cncnc1)c1ccccc1Cl (configuration not stated)
inactive: [1] | [2] | [3] | [4] | [7] | [8] | [18] | [13]
active: [5] 0.792 µM | [6] 0.803 µM | [9] 0.882 µM | [10] 5 µM | [11] 3.27 µM | [12] 2.9 µM | [14] 1.62 µM | [15] 2.84 µM | [16] 0.761 µM | [17] 4.34 µM

COc1nc(NC(C)C)nc(NC(C)C)n1
inactive: [2] | [3] | [4] | [7] | [8]
active: [1] 32.6 µM

O=C(O)COc1nc(Cl)c(Cl)cc1Cl
inactive: [1] | [2] | [3] | [7] | [8] | [18]

C#CCOS(=O)OC1CCCCC1Oc1ccc(C(C)(C)C)cc1 (configuration not stated)
active: [1] 15.5 µM | [2] 11.3 µM | [5] 9.46 µM | [6] 9.48 µM | [12] 32 µM | [13] 34.6 µM | [17] 20 µM
not listed: [4]
inactive: all other assays above
